# Test results from the supplement of paper PMC8728848.
# The sample as a whole holds a higher share of the strongest signals than the screen did.
# B1: SspB C123 (Streptococcus gordonii), Q54186 (protein)
# chain: MAHFHYSSLLAQPQINKEIKNEDGVDIDRTLVAKQSIGKFELKTEALTAGRPKTTSFVLVDPLPTGYKFDLDATKAASTGFDTTYDEASHTVTFKATDETLATYNADLTKPVETLHPTVVGRVLNDGATYTNNFTLTVNDAYGIKSNVVRVTTPGKPNDPDNPNNNYIKPTKVNKNKEGLNIDGKEVLAGSTNYYELTWDLDQYKGDKSSKEAIQNGFYYVDDYPEEALDVRPDLVKVADEKGNQVSGVSVQQYDSLEAAPKKVQDLLKKANITVKGAFQLFSADNPEEFYKQYVSTGTSLVITDPMTVKSEFGKTGGKYENKAYQIDFGNGYATEVVVNNVPKITPKKDVTVSLDPTSENLDGQTVQLYQTFNYRLIGGFIPQNHSEELEDYSFVDDYDQAGDQYTGNYKTFSSLNLTMKDGSVIKAGTDLTSQTTAETDATNGIVTVRFKEDFLQKISLDSPFQAETYLQMRRIAIGTFENTYVNTVNKVAYASAAALEHHHHHH
# Key:
# Assay in all cases: glycan array binding signal (z-score within array); higher = stronger binding
# Details in all cases: glycan notation: IUPAC condensed, linker removed
# [1] = biological target: Fuc(a1-2)Gal(b1-3)GalNAc(a1-3)[Fuc(a1-2)]Gal(b1-4)GlcNAc
# How it was run: (§1)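 The binding signal is a Z-score computed within each array and averaged over linkers. Arrays of the same protein sequence at different concentrations or buffers were also averaged together. Data originate from 3228 arrays in the Consortium for Functional Glycomics database, kept only where the protein sequence was available.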
# [2] = biological target: Fuc(a1-2)Gal(b1-3)GlcNAc(b1-3)[Gal(b1-4)GlcNAc(b1-6)]Gal(b1-4)Glc
# How it was run: as §1
# [3] = biological target: Fuc(a1-2)Gal(b1-4)GlcNAc(b1-2)[Fuc(a1-2)Gal(b1-4)GlcNAc(b1-4)]Man(a1-3)[Fuc(a1-2)Gal(b1-4)GlcNAc(b1-2)Man(a1-6)]Man(b1-4)GlcNAc(b1-4)GlcNAc
# How it was run: as §1
# [4] = biological target: Fuc(a1-2)Gal(b1-4)GlcNAc(b1-3)GalNAc
# How it was run: as §1
# [5] = biological target: Fuc(a1-2)Gal(b1-4)[Fuc(a1-3)]GlcNAc(b1-3)GalNAc
# How it was run: as §1
# [6] = biological target: Fuc(a1-2)[GalNAc(a1-3)]Gal
# How it was run: as §1
# [7] = biological target: Fuc(a1-2)[GalNAc(a1-3)]Gal(b1-3)GlcNAc
# How it was run: as §1
# [8] = biological target: Fuc(a1-2)[GalNAc(a1-3)]Gal(b1-3)GlcNAc(b1-6)GalNAc
# How it was run: as §1
# [9] = biological target: Fuc(a1-2)[GalNAc(a1-3)]Gal(b1-4)GlcNAc
# How it was run: as §1
# [10] = biological target: Fuc(a1-3)[Gal3S(b1-4)]GlcNAc
# How it was run: as §1
# [11] = biological target: Gal(a1-3)Gal(b1-4)GlcNAc(b1-3)GalNAc
# How it was run: as §1
# [12] = biological target: Gal(b1-3)GlcNAc(b1-3)Gal(b1-4)Glc
# How it was run: as §1
# Gal(b1-4)GlcNAc(b1-2)Man = biological target: Gal(b1-4)GlcNAc(b1-2)Man
# How it was run: as §1
# [13] = biological target: Gal(b1-4)GlcNAc(b1-3)Gal(b1-3)GlcNAc
# How it was run: as §1
# [14] = biological target: Gal(b1-4)GlcNAc(b1-3)Gal(b1-4)GlcNAc(b1-3)Gal(b1-4)GlcNAc(b1-2)Man(a1-3)[Gal(b1-4)GlcNAc(b1-3)Gal(b1-4)GlcNAc(b1-3)Gal(b1-4)GlcNAc(b1-2)Man(a1-6)]Man(b1-4)GlcNAc(b1-4)[Fuc(a1-6)]GlcNAc
# How it was run: as §1
# [15] = biological target: Gal(b1-4)GlcNAc(b1-3)Gal(b1-4)GlcNAc(b1-3)Gal(b1-4)GlcNAc(b1-3)Gal(b1-4)GlcNAc(b1-3)Gal(b1-4)GlcNAc(b1-2)Man(a1-3)[Gal(b1-4)GlcNAc(b1-3)Gal(b1-4)GlcNAc(b1-3)Gal(b1-4)GlcNAc(b1-3)Gal(b1-4)GlcNAc(b1-3)Gal(b1-4)GlcNAc(b1-2)Man(a1-6)]Man(b1-4)GlcNAc(b1-4)[Fuc(a1-6)]GlcNAc
# How it was run: as §1
# [16] = biological target: Gal(b1-4)GlcNAc(b1-3)Gal(b1-4)GlcNAc(b1-3)Gal(b1-4)GlcNAc(b1-3)Gal(b1-4)GlcNAc(b1-3)Gal(b1-4)GlcNAc(b1-2)[Gal(b1-4)GlcNAc(b1-3)Gal(b1-4)GlcNAc(b1-3)Gal(b1-4)GlcNAc(b1-3)Gal(b1-4)GlcNAc(b1-3)Gal(b1-4)GlcNAc(b1-6)]Man(a1-6)[Gal(b1-4)GlcNAc(b1-3)Gal(b1-4)GlcNAc(b1-3)Gal(b1-4)GlcNAc(b1-3)Gal(b1-4)GlcNAc(b1-3)Gal(b1-4)GlcNAc(b1-2)Man(a1-3)]Man(b1-4)GlcNAc(b1-4)[Fuc(a1-6)]GlcNAc
# How it was run: as §1
# [17] = biological target: Gal(b1-4)GlcNAc(b1-3)GalNAc
# How it was run: as §1
# [18] = biological target: Gal(b1-4)GlcNAc(b1-6)[Gal(b1-3)]GalNAc
# How it was run: as §1
# [19] = biological target: Gal3S(b1-3)[Fuc(a1-4)]GlcNAc
# How it was run: as §1
# Gal3S(b1-4)Glc6S = biological target: Gal3S(b1-4)Glc6S
# How it was run: as §1
# Gal3S(b1-4)GlcNAc = biological target: Gal3S(b1-4)GlcNAc
# How it was run: as §1
# [20] = biological target: Gal3S(b1-4)[Fuc(a1-3)]Glc6S
# How it was run: as §1
# Gal6S(b1-4)GlcNAc6S = biological target: Gal6S(b1-4)GlcNAc6S
# How it was run: as §1
# [21] = biological target: GalNAc(b1-3)Gal(a1-6)Gal(b1-4)Glc
# How it was run: as §1
# GalNAc4S6S(b1-4)GlcNAc = biological target: GalNAc4S6S(b1-4)GlcNAc
# How it was run: as §1
# Glc(b1-4)Glc = biological target: Glc(b1-4)Glc
# How it was run: as §1
# GlcA(b1-3)Gal = biological target: GlcA(b1-3)Gal
# How it was run: as §1
# GlcA(b1-6)Gal = biological target: GlcA(b1-6)Gal
# How it was run: as §1
# [22] = biological target: GlcNAc(b1-2)Man(a1-3)[GlcNAc(b1-4)][GlcNAc(b1-2)Man(a1-6)]Man(b1-4)GlcNAc(b1-4)[Fuc(a1-6)]GlcNAc
# How it was run: as §1
# [23] = biological target: GlcNAc(b1-3)Gal(b1-4)GlcNAc(b1-3)Gal(b1-4)GlcNAc(b1-3)Gal(b1-4)GlcNAc(b1-2)Man(a1-3)[GlcNAc(b1-3)Gal(b1-4)GlcNAc(b1-3)Gal(b1-4)GlcNAc(b1-3)Gal(b1-4)GlcNAc(b1-2)Man(a1-6)]Man(b1-4)GlcNAc(b1-4)[Fuc(a1-6)]GlcNAc
# How it was run: as §1
# [24] = biological target: GlcNAc(b1-3)Gal(b1-4)GlcNAc(b1-3)[GlcNAc(b1-3)Gal(b1-4)GlcNAc(b1-3)]GalNAc
# How it was run: as §1
# GlcNAc(b1-6)GalNAc = biological target: GlcNAc(b1-6)GalNAc
# How it was run: as §1
# Man(a1-6)Man = biological target: Man(a1-6)Man
# How it was run: as §1
# [25] = biological target: Neu5Ac(a2-3)Gal(b1-3)GalNAc(b1-3)Gal(a1-4)Gal(b1-4)Glc
# How it was run: as §1
# [26] = biological target: Neu5Ac(a2-3)Gal(b1-3)GalNAc(b1-4)[Neu5Ac(a2-8)Neu5Ac(a2-3)]Gal(b1-4)Glc
# How it was run: as §1
# [27] = biological target: Neu5Ac(a2-3)Gal(b1-4)[Fuc(a1-3)]GlcNAc(b1-3)Gal(b1-4)[Fuc(a1-3)]GlcNAc(b1-3)Gal(b1-4)[Fuc(a1-3)]GlcNAc
# How it was run: as §1
# [28] = biological target: Neu5Ac(a2-3)Gal(b1-4)[Fuc(a1-3)]GlcNAc(b1-3)GalNAc
# How it was run: as §1
# [29] = biological target: Neu5Ac(a2-3)Gal(b1-4)[Fuc(a1-3)]GlcNAc(b1-6)[Neu5Ac(a2-3)Gal(b1-3)]GalNAc
# How it was run: as §1
# [30] = biological target: Neu5Ac(a2-3)Gal6S(b1-4)[Fuc(a1-3)]GlcNAc
# How it was run: as §1
# Neu5Ac(a2-6)Gal(b1-4)Glc = biological target: Neu5Ac(a2-6)Gal(b1-4)Glc
# How it was run: as §1
# [31] = biological target: Neu5Ac(a2-6)Gal(b1-4)GlcNAc(b1-2)Man(a1-6)Man(b1-4)GlcNAc(b1-4)GlcNAc
# How it was run: as §1
# [32] = biological target: Neu5Ac(a2-6)Gal(b1-4)GlcNAc(b1-3)Gal(b1-3)GlcNAc
# How it was run: as §1
# [33] = biological target: Neu5Ac(a2-6)Gal(b1-4)GlcNAc(b1-3)Gal(b1-4)GlcNAc(b1-3)Gal(b1-4)GlcNAc(b1-2)Man(a1-3)[Neu5Ac(a2-6)Gal(b1-4)GlcNAc(b1-3)Gal(b1-4)GlcNAc(b1-3)Gal(b1-4)GlcNAc(b1-2)Man(a1-6)]GalNAc
# How it was run: as §1
# [34] = biological target: Neu5Ac(a2-6)Gal(b1-4)GlcNAc(b1-3)Gal(b1-4)[Fuc(a1-3)]GlcNAc(b1-3)Gal(b1-4)[Fuc(a1-3)]GlcNAc
# How it was run: as §1
# [35] = biological target: Neu5Ac(a2-6)Gal(b1-4)GlcNAc(b1-3)[Neu5Ac(a2-6)Gal(b1-4)GlcNAc(b1-6)]GalNAc
# How it was run: as §1
# [36] = biological target: Neu5Ac(a2-8)Neu5Ac(a2-8)Neu5Ac(a2-3)[Gal(b1-3)GalNAc(b1-4)]Gal(b1-4)Glc
# How it was run: as §1
# [37] = biological target: Neu5Ac(a2-8)Neu5Gc(a2-3)Gal(b1-4)GlcNAc
# How it was run: as §1
# [38] = biological target: Neu5Ac9Ac(a2-3)Gal(b1-4)GlcNAc
# How it was run: as §1
# [39] = biological target: Neu5Ac9Ac(a2-6)Gal(b1-4)GlcNAc
# How it was run: as §1
# [40] = biological target: Neu5Gc(a2-8)Neu5Gc(a2-3)Gal(b1-4)GlcNAc
# How it was run: as §1
binder,measurement,setting,value
B1,glycan array binding signal (z-score),[1],-1.8
same,glycan array binding signal (z-score),[2],-0.17
same,glycan array binding signal (z-score),[3],2.68
same,glycan array binding signal (z-score),[4],-0.78
same,glycan array binding signal (z-score),[5],3.99
same,glycan array binding signal (z-score),[6],-0.539
same,glycan array binding signal (z-score),[7],0.229
same,glycan array binding signal (z-score),[8],-0.099
same,glycan array binding signal (z-score),[9],-0.406
same,glycan array binding signal (z-score),[10],0.073
same,glycan array binding signal (z-score),[11],-0.133
same,glycan array binding signal (z-score),[12],0.516
same,glycan array binding signal (z-score),Gal(b1-4)GlcNAc(b1-2)Man,-0.183
same,glycan array binding signal (z-score),[13],1.37
same,glycan array binding signal (z-score),[14],1.26
same,glycan array binding signal (z-score),[15],0.993
same,glycan array binding signal (z-score),[16],2.74
same,glycan array binding signal (z-score),[17],0.085
same,glycan array binding signal (z-score),[18],0.155
same,glycan array binding signal (z-score),[19],0.284
same,glycan array binding signal (z-score),Gal3S(b1-4)Glc6S,0.314
same,glycan array binding signal (z-score),Gal3S(b1-4)GlcNAc,0.468
same,glycan array binding signal (z-score),[20],5.71
same,glycan array binding signal (z-score),Gal6S(b1-4)GlcNAc6S,1.05
same,glycan array binding signal (z-score),[21],-0.455
same,glycan array binding signal (z-score),GalNAc4S6S(b1-4)GlcNAc,-0.886
same,glycan array binding signal (z-score),Glc(b1-4)Glc,-0.604
same,glycan array binding signal (z-score),GlcA(b1-3)Gal,-1.48
same,glycan array binding signal (z-score),GlcA(b1-6)Gal,3.52
same,glycan array binding signal (z-score),[22],-0.492
same,glycan array binding signal (z-score),[23],0.372
same,glycan array binding signal (z-score),[24],0.786
same,glycan array binding signal (z-score),GlcNAc(b1-6)GalNAc,-0.398
same,glycan array binding signal (z-score),Man(a1-6)Man,3.13
same,glycan array binding signal (z-score),[25],-0.945
same,glycan array binding signal (z-score),[26],-0.494
same,glycan array binding signal (z-score),[27],2.7
same,glycan array binding signal (z-score),[28],2.98
same,glycan array binding signal (z-score),[29],3.38
same,glycan array binding signal (z-score),[30],-0.28
same,glycan array binding signal (z-score),Neu5Ac(a2-6)Gal(b1-4)Glc,-0.254
same,glycan array binding signal (z-score),[31],-0.261
same,glycan array binding signal (z-score),[32],-0.017
same,glycan array binding signal (z-score),[33],3.21
same,glycan array binding signal (z-score),[34],0.632
same,glycan array binding signal (z-score),[35],-0.829
same,glycan array binding signal (z-score),[36],5.25
same,glycan array binding signal (z-score),[37],-0.198
same,glycan array binding signal (z-score),[38],-0.938
same,glycan array binding signal (z-score),[39],0.758
same,glycan array binding signal (z-score),[40],-0.249
